Screening data: PubChem, National Center for Advancing Translational Sciences (NCATS)
KB-3-1 tox = KB-3-1 parental cell cytotoxicity | KB-3-1 viability, CellTiter-Glo ATP luminescence, 72 h | Potency, µM (titrated, usually from 46.1 µM), hits mostly cytotoxic | 400,000 compounds, 1.4% hits; note: % is set by controls: 0 for no effect and ±100 for the full control effect; nearly all actives have a fitted effect of over 60% in size
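Using CellTiter-Glo luminescence, growth of non-resistant KB-3-1 adenocarcinoma cells is assessed 72 h after pin-tool compound addition at 37 °C. Normalized responses across the concentration series yield fitted curves.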
KB-V1 cytotox = KB-V1 MDR subline cytotoxicity. KB-V1 MDR cells viability, CellTiter-Glo, 72 h. Potency, µM (top dose mostly 46.1 µM), hits mostly cytotoxic. 400,000 compounds, 3.4% hits; note: % is set by controls: 0 for no effect and ±100 for the full control effect; nearly all actives have a fitted effect of over 60% in size
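Potencies derive from concentration-effect curves fitted to normalized luminescence (CellTiter-Glo) of KB-V1 cells treated for 72 h at 37 degrees C in phenol-red-free DMEM containing 10% FBS.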
ELG1 DNA repair = ELG1-dependent DNA repair inhibition | HEK293T ELG1-luciferase reporter, luminescence, 16 h; DNA damage induced by 5-fluorouridine | Potency, µM (top dose mostly 46.1 µM), without a hit: top-dose activity change, negative = inhibition, most hits filed as inhibitors | 330,000 compounds, 2.3% hits | AID 504467; note: % is set by controls: 0 for no effect and ±100 for the full control effect; nearly all actives have a fitted effect of over 55% in size
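HEK293T cells expressing luciferase-tagged ELG1 (2,000/well) received 5-Fluorouridine plus compound or DMSO for 16 hr at 37 °C. Luciferase was read by ONE-Glo luminescence after 30 min at room temperature.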
SW480 rerep = DNA re-replication induction in SW480 cells; SW480 DNA re-replication, Hoechst DNA content imaging, 48 h; Potency, µM (doses to about 46.1 µM), for inactives: top-dose re-replication activation, hits mostly activators; 340,000 compounds, 1.8% hits; note: % of control where 0% means no effect; nearly all actives have a fitted effect of over 55% in size
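Per well, 250 cells were exposed to pinned compound for 48 hr. Nuclear DNA was visualised with Hoechst (40 min, 37 C) and total object intensity recorded by fluorescence scanning.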
MCF10A rerep = inducers of DNA re-replication in MCF 10A breast cells. Potency, µM (top dose mostly 46.1 µM), for inactives: top-dose activity, positive = re-replication, usual class: activators. AID 624296. 350,000 compounds, 2.9% hits. MCF 10A DNA re-replication, Hoechst nuclear intensity, 48 h; note: % of control where 0% means no effect; nearly all actives have a fitted effect of over 50% in size
Starred values were filed as active, the others as inactive; i = inactive; ? = inconclusive; . = no result shown; [ ] = another dose, or the depositor's remark. An excerpt weighted towards active compounds, which were near 8.1% of everything screened. Calls come from the whole dose curve; as a rule, active = well fitted curve in the direction sought with a large enough effect; inconclusive = small, poorly fitted or top-dose-only effect, or another doubt; inactive = no such curve, though single readings can be large; an effect the other way counts as inactive or inconclusive. Potency is the fitted concentration of half-maximal effect.

SMILES	KB-3-1 tox	KB-V1 cytotox	ELG1 DNA repair	SW480 rerep	MCF10A rerep
CCOC(=O)c1c(CN(C)C)n(-c2ccccc2)c2cc(Br)c(OC)cc12	?	21µM*	0%	?	?
Cc1ccc2nc(CSc3nnc(-c4ccco4)n3-c3ccccc3)cc(=O)n2c1	i	10µM*	.	24%	4%
O=C(NCC1CCCO1)c1csc2c1CCCCC2 (stereo not drawn)	i	i	?	1%	2.6µM*
Brc1ccc(-c2nnc3sc(CN4CCc5ccccc5C4)cn23)cc1	i	i	.	?	7%
CCc1nnc(NC(=O)CSc2nccn2-c2cccc(C)c2C)s1	?	i	9.2µM*	?	?
COc1ccc(C(=O)O)cc1NC(=S)NC(=O)CSc1ccc(Cl)cc1	i	i	-2%	-5%	6%
COc1ccc(NC(=O)/C(Cl)=C(/Cl)S(=O)Cc2ccccc2Cl)cn1 (stereo not drawn)	18µM*	?	15µM*	?	1µM*
CC(=O)/C(C#N)=C1\NC(=O)C(Cc2ccccc2)S1 (stereo not drawn)	15µM*	13µM*	3%	?	24%
CC(Oc1ccc(Cl)cc1)C(=O)Nc1sccc1C(N)=O (stereo not drawn)	i	9.2µM*	?	3%	23%
CN(C)c1ccc(C(=O)Nc2nnc(-c3ccc(Cl)cc3)o2)cc1	?	i	?	-1%	?
O=C(O)c1ccc(-n2c(/C=C/c3ccccc3)nc3ccccc3c2=O)cc1	i	i	9%	-5%	-3%
CCc1ccc(/C(C)=N/Nc2cc(Cl)nc(C)n2)cc1	i	i	-15%	0%	1%
COc1cccc(N2C(=O)C3CC=C(Cl)CC3C2=O)c1 (stereo not drawn)	i	i	1%	-4%	1%
COC1(OC)C(/C=C/c2ccc(C)cc2)C(C#N)(C#N)C1(OC)OC (stereo not drawn)	?	i	.	?	18µM*
Cc1ccc(C(=O)COC(=O)c2ccc(Br)o2)cc1C	i	i	?	-3%	4%
c1ccc(N2CC3COc4ccccc4C3=N2)cc1 (stereo not drawn)	i	i	.	15µM*	13µM*
COc1ccc(-c2nc(NC(=O)C3CCN(c4nc5ccccc5o4)CC3)sc2C)cc1	26µM*	i	12µM*	?	20%
CC(=O)c1sc(NC(=O)CN2C(=O)NC3(CCCC3)C2=O)nc1-c1ccccc1	i	i	-1%	-2%	5%
O=C(COC(=O)c1ccccc1SCC(=O)N1CCCC1)NCc1ccc(F)cc1	i	i	.	.	.
O=C(CN1CCCCC1)Nc1nnc(-c2ccc([N+](=O)[O-])cc2)s1	i	i	15%	-2%	3%
COc1ccc(OC)c(-n2c(CNC3CCN(Cc4ccccc4)CC3)nc3ccccc3c2=O)c1	?	i	12%	3%	-4%
Cc1ccc(NC(=O)CSC2=NCCN2)cc1	i	i	11%	15%	21µM*
COc1cc(N)c(Cl)cc1C(=O)OCC(=O)NCC1CCCO1 (stereo not drawn)	i	i	0%	-4%	4%
O=c1c2ccccc2n(CC(O)CN2CCCCC2)c2ccccc12 (stereo not drawn)	i	?	-3%	7.3µM*	21µM*
S=C(NCCSCc1c(Cl)cccc1Cl)Nc1ccccc1	?	21µM*	-25%	2%	?
CC(=O)NS(=O)(=O)c1ccc(NC(=O)C(Sc2ccccc2)c2ccccc2)cc1 (stereo not drawn)	i	?	8%	-3%	5%
O=C(CCCn1c(SCC(=O)NCC2CCCO2)nc2ccccc2c1=O)NCc1ccccc1 (stereo not drawn)	i	i	-9%	-3%	0%
Cc1ccc(-c2oc3ccccc3c(=O)c2O)cc1	21µM*	?	?	8%	26µM*
